High-throughput results as filed in PubChem BioAssay.
Hits are enriched below; roughly 19% of the tested compounds scored in any of these assays.
Shiga toxin inh: inhibitors of Shiga toxin in Vero cells; 290,000 compounds, 9.2% hits; Vero cells, Shiga toxin protein synthesis inhibition reporter; inhibition, % at 38.7 µM; in the data active means inhibition mostly above about 28%, no sharp cut-off; inactive means mostly below about 43%; further: 0% is about no effect
Pf growth 96h: P. falciparum growth inhibition at 96 hours; P. falciparum luciferase reporter growth, 96 h; Potency, µM (series often up to 28.7 µM), for the others: at the top dose activity change, negative = inhibition, usual class: inhibitors; 320,000 compounds, 6.9% hits; further: potency means the concentration at half of the fitted maximal effect; on the % scale 0 is the no-effect control and ±100 the full control effect
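P. falciparum expressing integrated firefly luciferase, in erythrocytes at 2% hematocrit, 0.05% parasitemia, incubated with compounds 96 h at 37 C, 5% CO2. Growth inhibition read as loss of luminescence; two-generation exposure targets delayed-death apicoplast inhibitors.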
Pf growth 48h: inhibits P. falciparum growth in the first generation, 48 h. AID 504832. Potency, µM (highest dose often 28.7 µM), without a hit: at the top dose activity change, negative = inhibition, usual class: inhibitors. P. falciparum luciferase growth in erythrocytes, 48 h. 310,000 compounds, 5.9% hits; further: potency means the concentration at half of the fitted maximal effect; on the % scale 0 is the no-effect control and ±100 the full control effect
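Growth was read as firefly luciferase luminescence after a 48 h, 37 C, 5% CO2 exposure of compounds to reporter-bearing P. falciparum cultures (0.1% parasitemia, 2% hematocrit final) in Albumax-supplemented RPMI 1640.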
Cycloheximide cs: counter-screen for Shiga toxin inhibitors: cycloheximide protein synthesis inhibition. cell reporter, cycloheximide protein synthesis inhibition counterscreen. max response, %. 300,000 compounds, 12% hits; in the data active means max response mostly above about 13%, no sharp cut-off; inactive means mostly below about 14%; further: read at 38.3 µM for the half of the compounds with a filed dose; 0% is about no effect
Marburg entry inh: inhibitors of Marburg virus binding or cell entry. Marburg virus pseudotyped entry inhibition, cell reporter. Potency, µM (top dose mostly 37.8 µM), without a hit: at the top dose activity change, negative = inhibition, actives largely listed as inhibitors. 300,000 compounds, 1.8% hits; calls by dose curve; tested in HEK293 cells; further: potency means the concentration at half of the fitted maximal effect; on the % scale 0 is the no-effect control and ±100 the full control effect
Lassa entry inh: Lassa virus entry inhibition; Lassa virus pseudotype entry inhibition, cell reporter; Potency, µM (doses to about 37.9 µM), without a hit: at the highest dose activity change, negative = inhibition, actives largely listed as inhibitors; 300,000 compounds, 1.2% hits; AID 540256; calls by dose curve; tested in HEK293 cells; further: potency means the concentration at half of the fitted maximal effect; on the % scale 0 is the no-effect control and ±100 the full control effect; nearly all actives have a fitted effect of over 50% in size
Numbers without * were called inactive; i = inactive; ? = inconclusive; . = not tested or not shown; ! = repeats disagree; [ ] = remark or other dose. Unless noted, the call rests on the fitted dose curve; in most records, active means well fitted inhibition curve with a large enough effect; inconclusive means small, poorly fitted or top-dose-only effect, or another doubt; inactive means no such curve, though single readings can be large or run the other way.

SMILES	Shiga toxin inh	Pf growth 96h	Pf growth 48h	Cycloheximide cs	Marburg entry inh	Lassa entry inh
COc1ccccc1NS(=O)(=O)c1cc(NC(=O)CCNC(C)=O)ccc1N1CCCCC1	.	10.4µM*	?	.	-9.0%[46.1 µM]	?
CC(C)CC(=O)NC(c1cccs1)c1ccc2cccnc2c1O (centres undefined)	-4.8	403.9%	?	-2.1	10µM*	?
Cc1ccc(S(=O)(=O)NCCCNC(=O)OCc2ccccc2)cc1	.	.	.	.	4.5%	-18.9%
Oc1ccccc1-c1cc(-c2ccco2)[nH]n1	133.7*	-10.3%	.	46.5*	-13.3%	?
O=C(Nc1ccc(OC(=O)N2CCCC2)cc1)N1CCOCC1	0.5	11.3%	1.5%	3.8	9.0%	7.5%
Cc1ccc(/C(N)=N/OC(=O)c2ccc(C)cc2Cl)cc1	25.7*	1.7%	-57.6%	80.5*	?	?
Cc1ccc(N=Cc2nc(-c3ccc(C)cc3)oc2O)cc1	96.6*	-16.0%	37.4%	26.7*	7.1%	2.7%
COc1ccc(NC(=O)CSC2CC(=O)N(c3ccc4c(c3)OCCO4)C2=O)cc1 (centres undefined)	9.1	.	15.2%	-1.4	0.2%	6.4%
CCOc1cc(/C=N/NC(=O)c2cccnc2)ccc1OCc1ccc(C(=O)OC)o1	-4.3	?	34.4%[5.75 µM]	10.8	.	.
COc1ccc(C(=O)NCc2nc(-c3cccc(C)c3)no2)cc1OC	.	.	.	.	?	10.3%[46.1 µM]
CCOc1cc(/C=N/O)cc(Br)c1OCc1ccc(Cl)cc1	21.4	-71.8%	?	-3.1	?	?
O=C(Nc1cccc2ccccc12)c1ccc([N+](=O)[O-])o1	31.0*	5.22µM*	?	31.0*	.	.
c1ccc(N(c2ccccc2)c2nc(N3CCOCC3)nc(N3CCOCC3)n2)cc1	-18.7	.	.	-1.7	0.6%	.
COc1ccc(/C=C/C(=O)c2nc3ccccc3n2CC(=O)c2ccc(OC)cc2)cc1	-21.7	-186.2%	10.4µM*	-4.1	?	-25.3%
CCOC(=O)C1CCN(c2ncnc3c2oc2ccccc23)CC1	-9.3	11.7µM*	14.1%	-0.9	-7.3%	-22.9%
COc1ccc(NC(=O)CCC(=O)c2ccc(-c3ccccc3)cc2)cc1	39.8	34.0%	0.0%	-4.7	?	3.6%
O=C(c1ccco1)c1cn(Cc2ccc(Cl)cc2)c2ccccc12	37.6	34.7%	.	22.7*	?	?
Cc1ccc(C)c(-n2c(N)c(C#N)c3nc4ccccc4nc32)c1	.	.	.	.	.	2.9%[46.1 µM]
NC(=O)[C@@H]1CC2(CC(c3cccc(NC(=O)CC(c4ccccc4)c4ccccc4)c3)=NO2)CN1C(=O)COc1ccc(Cl)cc1 (some centres undefined)	6.3	11.7µM*	?	4.0	.	.
Cn1c(=O)oc2cc(S(=O)(=O)N3CCCC(C(=O)N4CCN(c5ccc(Cl)cc5)CC4)C3)ccc21 (centres undefined)	.	.	.	.	-2.6%[46.1 µM]	?
COc1ccc(C(C(=O)NC2CCCC2)N(Cc2ccccc2)C(=O)c2snc(C(N)=O)c2N)cc1OC (centres undefined)	-9.9	?	0.0%	-2.6	?	4.7%[46.1 µM]
COc1ccc(-c2csc(NC(=O)c3ccccc3Br)c2C(=O)O)cc1	3.7	13.0%	-1.2%[0.00184 µM]	-2.2	2.0%	-5.4%
Cc1nc2cc(F)ccc2n1C1CCN(C(=O)c2c(F)cccc2F)CC1	-18.7	-10.5%	1.47µM*	3.8	.	.
O=C(c1cc(COc2c(F)cccc2F)on1)N1CCC(c2ccncc2)CC1	27.6	?	?	7.0	?	-7.5%
Cn1cccc1C(=O)C(=O)Nc1ccccc1C(F)(F)F	64.9*	0.0%	218.6%	39.9*	?	15.4%[46.1 µM]
SMILES	Shiga toxin inh	Pf growth 96h	Pf growth 48h	Cycloheximide cs	Marburg entry inh	Lassa entry inh
Cc1ccc(S(=O)(=O)N2CCN(C(=O)COC(=O)CCc3ccccc3)CC2)c(C)c1	.	-14.6%	-4.9%	.	.	.
CC(c1ccccn1)N(C)C(=O)c1ccc2nc(Cc3ccccc3F)oc2c1 (centres undefined)	71.6*	-0.1%	11.8%	53.2*	15.0%	?
Cc1cc(=O)oc2cc(NC(=O)CCC(=O)O)ccc12	-12.2	77.2%	18.6%	-0.9	25.8%	19.7%
COc1ccc(/C(C)=N/NC(=O)c2nc(C)cc(C)n2)cc1	50.2*	.	65.6%	32.4*	-0.2%[46.1 µM]	16.5%
C/C(=N\N=C1\NC(=O)C(CC(=O)NCc2ccccc2)S1)C(C)C (centres undefined)	11.2	71.8%	4.9%	-3.0	-14.6%[46.1 µM]	10.6%
CN(C(=O)c1cccnc1)c1nnc(-c2cnccn2)s1	45.1	?	-5.2%	26.8*	0.0%	6.1%
COc1ccc(Cn2nnnc2CN2CCC(O)(c3ccc(F)cc3)CC2)cc1	16.1	-56.6%	-2.1%	-2.8	?	-27.9%
Cc1onc(-c2ccccc2)c1C(=O)NCCc1ccncc1	-6.1	?	-4.2%	-3.0	.	.
COC(=O)C(Cc1ccc(O)cc1)N1Cc2ccccc2C1=O (centres undefined)	42.1*	127.4%	80.5%	40.7*	?	15.7%[46.1 µM]
Cc1ccc(NC(=O)CCc2ccc(C)o2)c(C)c1	15.0	45.6%	2.9%	13.2	.	.
COc1ccc(N(CC(=O)Nc2ccc(OC)c(Cl)c2)S(=O)(=O)c2c(C)noc2C)cc1	-13.5	26.8%	8.28µM*	-3.9	2.5%	?
Cc1cc(C)c(C)c(N=Nc2nc3ccccc3n2C)c1C	91.9*	15.4%	-79.9%	62.5*	?	?
COc1ccc(S(=O)(=O)N2CCN(C(=O)Cc3ccsc3)CC2)cc1	.	-0.6%	-6.6%	.	18.3%	9.1%
Cc1ccc(Cn2c(=N)c(C(=O)NC3CCCCC3)cc3c(=O)n4ccccc4nc32)cc1	-2.9	2.94µM*	4.15µM*	-2.0	.	.
CCc1ccc(C(=O)CSc2nc(N)cc(=O)[nH]2)cc1	-16.9	10.4µM*	83.1%	0.9	14.6%[46.1 µM]	26.3%[46.1 µM]
Cc1cc(SCC(=O)N/N=C/c2ccc(O)c(O)c2)nc2ccccc12	-2.3	55.2%	49.9%	0.6	?	?
CCOc1ccc(CNC(=O)CCCc2cn(C)c3ccccc23)cc1	6.3	4.4%	3.7µM*	-2.6	?	?
O=C(NCc1ccc2c(c1)OCO2)c1cc(Cl)ccc1Cl	.	18.2%	50.4%	13.4*	.	.
Oc1ccc(N=Nc2ccc3c(c2)OCO3)c2ccccc12	77.9*	?	?	58.0*	.	.
COc1cccc(CNCCc2c[nH]c3ccccc23)c1OC	-13.9	-8.0%	-5.3%	2.2	2.9%[46.1 µM]	.
CCOc1ccc(N(CC(=O)NC2CCCCC2)C(=O)CCCC(=O)Nc2ccccn2)cc1	-5.7	?	-7.5%	1.5	-0.9%[46.1 µM]	10µM*
COc1ccccc1CNC(=O)c1cc(-c2ccccc2C)n(CC2CC(c3cccc([N+](=O)[O-])c3)=NO2)n1 (centres undefined)	.	?	5.22µM*	.	.	.
Nc1ncc(Br)cc1S(=O)(=O)Nc1cc(C(F)(F)F)cc(C(F)(F)F)c1	11.6	11.9%	16.6%	-4.3	?	14.1µM*
Cc1nc(N)nc(-c2ccccc2O)n1	46.7	.	57.3%	23.9*	-1.7%	8.9%
COc1ccc(C)cc1NCc1cc(=O)oc2cc(-c3ccccc3)c(O)cc12	26.1	1.04µM*	1.47µM*	11.0	?	2.5%
O=C1CC[C@H](O)CCN1CCSc1ccc(Br)cc1	.	41.4%	-17.3%	.	.	.
Cn1cc([N+](=O)[O-])c(C(=O)Nc2ccc(-c3nc4ccccc4[nH]3)cc2)n1	-2.8	29.9%	103.3%	32.2*	?	3.6%
